Source: PubChem BioAssay (National Center for Advancing Translational Sciences (NCATS))
Sampled rows, rich in hits. Any-hit rate of the full collection: about 2.8%.
Mito fusion yeast: blocks mitochondrial division or promotes mitochondrial fusion; S. cerevisiae fusion-defective mutant growth rescue, CellTiterGlo 48 h; hit rate 0.23% among 320,000; Potency, µM (doses to about 46.1 µM), for inactives: at the highest dose growth rescue (activation), hits mostly activators; AID 485298; also: % of control where 0% means no effect; nearly all actives have a fitted effect of over 45% in size
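Luminescent cell viability in 1536-well qHTS format served as the measure of rescued growth in ts fusion-mutant S. cerevisiae cultured on non-fermentable YPEG for 48 hours at 37C.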
GLP1R inv ag: acts as inverse agonist at human GLP-1 receptor; P43220; HEK293 GLP-1R CRE-luciferase, luminescence, 24 h; GLP-1R form is constitutively active; Potency, µM (doses to about 38.3 µM), inactives show at the highest dose activity change, negative = inhibition, most hits filed as inhibitors; hit rate 1.6% among 410,000; also: % is scaled to controls: 0 for no effect and ±100 for the full control effect; nearly all actives have a fitted effect of over 55% in size
Target sequence (P43220 whole entry, looked up): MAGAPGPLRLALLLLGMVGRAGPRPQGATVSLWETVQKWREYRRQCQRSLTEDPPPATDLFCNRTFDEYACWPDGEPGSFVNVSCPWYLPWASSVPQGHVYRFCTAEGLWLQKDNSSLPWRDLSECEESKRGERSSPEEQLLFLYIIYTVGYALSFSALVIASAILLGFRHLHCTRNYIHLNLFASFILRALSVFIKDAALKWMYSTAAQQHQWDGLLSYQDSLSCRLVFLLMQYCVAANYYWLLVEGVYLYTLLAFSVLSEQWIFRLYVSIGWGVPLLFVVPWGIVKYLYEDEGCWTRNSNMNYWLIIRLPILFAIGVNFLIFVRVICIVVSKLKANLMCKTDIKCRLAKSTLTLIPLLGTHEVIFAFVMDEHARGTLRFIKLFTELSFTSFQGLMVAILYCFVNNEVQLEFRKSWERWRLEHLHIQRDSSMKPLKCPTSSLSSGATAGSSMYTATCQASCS
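Assay principle: reduced luminescence from a cAMP-responsive reporter in HEK293 cells co-expressing a constitutively active GLP-1R. Conditions: 24 hr compound incubation, 37 deg C, 5% CO2.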
GLP1R cytotox: cytotoxicity in counter-screen for GLP-1R inverse agonists; HEK293 cAMP-luciferase reporter cells, luminescence, 24 h; Potency, µM (series often up to 38.3 µM), inactives show at the highest dose activity change, negative = inhibition, most hits filed as inhibitors; hit rate 0.13% among 410,000;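 also: loss of luciferase light is scored as toxicity; % is scaled to controls: 0 for no effect and ±100 for the full control effect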
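1536-well qHTS counterscreen of the MLSMR; 200 cells/uL, 12 h pre-incubation, 23 nL cpd, 24 h at 37 deg C 5% CO2, luciferase detection reagent, 12 min RT, luminescence. Inhibition = undesired.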
BRCA1 expr act: activators of BRCA1 expression; MCF7-BRCA1-FFLuc reporter, luminescence, 48 h; response scale: scaled: vehicle 0%, 10 µM genistein 100%; Potency, µM (doses to about 46.1 µM), without a hit: at the highest dose activation, hits mostly activators; hit rate 1.1% among 380,000; also: nearly all actives have a fitted effect of over 80% in size
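48 h compound treatment of MCF7-BRCA1-FFLuc cells (phenol-red free MEM, 37 °C), then 15 min with luciferase substrate and luminescence imaging.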
GLP1R ag: agonists of human GLP-1 receptor. Potency, µM (doses to about 45.6 µM), for inactives: at the top dose activation, hits mostly activators. HEK293 GLP-1R CRE-luciferase, luminescence, 4-6 h; cells express a hypersensitive GLP-1R form. AID 624172. hit rate 0.007% among 380,000; also: % of control where 0% means no effect
* = called active by the depositor; u = inconclusive; x = not tested or not shown; [ ] = dose if it differs, or a comment. Calls follow the shape of the dose curve; as a rule, active = well fitted curve in the direction sought with a large enough effect; inconclusive = small, poorly fitted or top-dose-only effect, or another doubt; inactive = no such curve, though single readings can be large; an effect the other way counts as inactive or inconclusive. Potency is read from the fitted curve at half-maximal effect.

SMILES	Mito fusion yeast	GLP1R inv ag	GLP1R cytotox	BRCA1 expr act	GLP1R ag
COC(=O)C1=C(c2ccc(Cl)c(C(F)(F)F)c2)C[C@@H]2CC[C@H]1N2C(=O)N1CCC(O)(c2ccc(Cl)cc2)CC1	x	8.91µM*	-10.9%	-58.1%	-3.4%
CCCCOCCCN1C(C)=CC(=C2C(=O)NC(=S)NC2=O)C=C1C	3.2%	-5.1%	-8.9%	9.2%	1.1%
Cc1ccc(-n2c(=O)[nH]c3ccccc3c2=O)cc1[N+](=O)[O-]	x	25.8%	2.3%	11.2µM*	-7.7%
CC(C)N1CC=C(c2c[nH]c3ccccc23)CC1	-1.2%	u	-17.7%	-39.4%	-17.6%
Nc1nc(F)nc2c1ncn2[C@@H]1O[C@H](CO)[C@@H](O)[C@@H]1O	-1.9%	-1.1%	-5.1%	-63.2%	-3.5%
O=c1c2ccccc2nc(/C=C/c2ccccc2)n1-c1ccccc1O	18.0%	u	-28.6%	-39.5%	8.8%
COC(=O)C[C@]1(C(=O)OC)CN(C#N)N(c2ccc(Cl)cc2)C12c1ccccc1-c1ccccc12	u	u	1.12µM*	-97.1%	-4.4%
CCN1CCN(Cc2ccc(C)cc2C)CC1	-1.0%	2.6%	4.4%	2.1%	-2.5%
Nc1nc(F)nc2c1ncn2[C@@H]1O[C@H](CO)[C@@H](O)[C@H]1O	x	2µM*	u	-66.8%	2.5%
Cc1ccccc1-n1c(/C=C/c2ccc(O)cc2)nc2ccccc2c1=O	x	11.2µM*	84.5%	x	x
FC(F)(F)c1ccccc1CCN1CCNCC1	-2.2%	u	0.1%	10.3%	-0.9%
C#CC[N+]1(C)[C@@H]2CC(OC(=O)C(CO)c3ccccc3)C[C@H]1C(O)C2 (stereo partly specified)	-7.0%	4.0%	13.8%	15.9%	-5.7%
CN(C)C(CNC(=O)Cc1c(Cl)cccc1Cl)c1ccccc1 (stereo unspecified)	-5.9%	u	-6.7%	9.8%	12.2%
CCN(CCCl)Cc1ccccc1Br	u	-5.6%	-0.9%	6.8%	11.5%
Cc1ccccc1C(O)(Cc1ccccc1)C1CN2CCC1CC2 (stereo unspecified)	-5.2%	0.794µM*	u	-66.6%	-1.3%
CN1C(=O)C(=Cc2ccc(-c3cccc(Cl)c3)o2)C(=O)N(C)C1=O	0.0%	x	x	x	x
Cc1ccc(-n2ncc(C(=O)NCCN3CCC(Cc4ccccc4)CC3)c2C2CCN(C(=O)OC(C)(C)C)CC2)cc1	x	10µM*	u	x	x
COC(=O)C1=C(c2ccc(OCc3ccccc3)cc2)C[C@@H]2CC[C@H]1N2C(=O)NCc1ccccc1OC	x	12.6µM*	4.1%	-36.8%	4.9%
CC(C)(C)n1nnnc1C(C1CC1)N1CCC2(CC1)C(=O)NCN2c1ccccc1 (stereo unspecified)	x	-9.1%	-4.5%	3.9%	-1.5%
O=c1c2ccccc2nc(/C=C/c2ccccc2)n1-c1ccc(O)cc1	15.3%	5.62µM*	-17.7%	-50.3%	27.5%
Cc1cccc(N2C(=O)NC(=O)/C(=C\c3cc(C)n(-c4sc5c(c4C#N)CCCC5)c3C)C2=O)c1C	4.3%	3.55µM*	-6.3%	-19.3%	7.8%
COC(=O)C1=C(c2ccccc2OCc2ccccc2)C[C@@H]2CC[C@H]1N2C(=O)NCCc1ccc(F)cc1	8.91µM*	22.4µM*	-23.1%	-35.5%	-1.7%
Cc1ccc(C)c(NC(=O)C(Sc2nc3ccc(C)cc3[nH]2)c2ccccc2)c1 (stereo unspecified)	7.6%	3.16µM*	u	-59.2%	0.6%
CN(C)c1ccc(NC2=C(Cl)C(=O)c3ccccc3C2=O)cc1	5.1%	u	u	-103.2%	-9.0%
C=C(C)[C@@]12OC3(c4ccccc4)O[C@@H]1C1[C@@H]4O[C@]4(CO)[C@@H](O)[C@]4(O)C(=O)C(C)=C[C@H]4[C@@]1(O3)[C@H](C)[C@H]2OC(=O)/C=C/C=C/c1ccccc1 (stereo partly specified)	x	2.82µM*	-25.5%	u	-2.3%
SMILES	Mito fusion yeast	GLP1R inv ag	GLP1R cytotox	BRCA1 expr act	GLP1R ag
COc1cccc(NC(=O)N2CCC3(CC2)OCCO3)c1	0.4%	46.4%	9.4%	11.2µM*	4.0%
O=C(CN1CCCCC1)c1ccc(OC(F)F)cc1	0.7%	4.7%	0.9%	8.4%	8.9%
CC(C)=CCC/C(C)=C/CNC(=O)C[C@H]1C[C@H](C(=O)N2CCOCC2)[C@@]2(C)c3[nH]c4cc(-c5ccco5)ccc4c3CCN2C1=O	x	u	u	-72.7%	0.0%
Cc1ccccc1NC(=O)C(=Cc1ccc(C(=O)O)cc1)C(=O)Nc1ccccc1C	10.0%	6.31µM*	u	-88.0%	-1.9%
c1ccc(CCN2CCC(N3CCN(c4ccccc4)CC3)CC2)cc1	-6.4%	1.1%	3.5%	-22.8%	14.3%
COc1ccc(CNCCc2c(C)[nH]c3ccc(OC(F)(F)F)cc23)c(OC)c1	-5.5%	2µM*	u	-93.1%	1.9%
O=C1Nc2ccccc2/C1=C/c1nc2ccccc2c(=O)n1-c1ccc(O)cc1	-0.3%	10µM*	u	-23.1%	9.1%
Fc1ccc(C2NCCc3[nH]cnc32)cc1 (stereo unspecified)	-0.2%	7.5%	0.2%	-1.9%	0.2%
O=c1ccc2c(O)c3ccoc3cc2o1	x	0.1%	-3.4%	19.1%	-6.6%
CNC(=O)CSP(=S)(OC)OC	x	10.1%	2.0%	12.7%	-3.7%
CC(C)OP(=O)(OC(C)C)C(Nc1ccccc1)c1cccc2c1OCO2 (stereo unspecified)	3.0%	u	2.2%	-14.5%	-1.5%
CC(=O)O[C@H]1CC[C@@]2(C)C(=CC[C@@H]3[C@H]2CC[C@]2(C)C(=O)CC[C@H]32)C1	x	x	x	x	7.7%[19.8 µM]
CC(C)(C)NS(=O)(=O)c1ccc(OCC(=O)N2CCN(Cc3ccccc3)CC2)cc1	-0.1%	-26.3%	-1.3%	-19.3%	2.0%
Cc1ccc(/C(CSc2nccn2-c2ncc(C(F)(F)F)cc2Cl)=N\O)cc1	6.0%	3.55µM*	3.9%	-60.3%	5.0%
COc1ccc(OC)c(NC(=O)N2C[C@H]3C[C@@H](C2)c2cccc(=O)n2C3)c1	-0.6%	5.6%	1.4%	-3.8%	4.6%
Cc1cc(N2CCCCC2)nc2ccc(NC(=O)CCC(=O)N3CCN(c4cccc(Cl)c4)CC3)cc12	x	u	-9.4%	x	x
O=C(Nc1cccc(-c2csc(Nc3cccc(C(F)(F)F)c3)n2)c1)c1ccccc1	-78.0%	2.82µM*	u	-34.9%	-2.2%
